Test results taken from the supplement of paper PMC8253809.
Where “and” joins values, the source holds several entries; their conditions need not be identical. Identical values can stand only once.

What was measured:
Assay in all cases: growth inhibition (% activity, log2 RLU normalised to DMSO / staurosporine); higher = more growth inhibition
Settings in all cases: 33 µM
DIPGX29 = tested on: DIPGX29 (H3.3 K27M diffuse intrinsic pontine glioma line)
How it was run: (§1)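 In triplicate, pHGG cell lines and H9-derived neural stem cells were treated for 7 days at 37 °C, 5% CO2 with approved drugs at a single final concentration of about 33 μM, added by pin tool. CellTiter-Glo luminescence, after log2 transformation, was normalised on each plate to % activity between solvent and positive control wells. Growth inhibition is reported as the median across replicates.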

DIPGX37 = tested on: DIPGX37 (H3.3 K27M diffuse intrinsic pontine glioma line)
How it was run: as §1

DIPGX7 = tested on: DIPGX7 (H3.3 K27M diffuse intrinsic pontine glioma line)
How it was run: as §1

DIPGX9 = tested on: DIPGX9 (diffuse intrinsic pontine glioma line)
How it was run: as §1

HGGX39 = tested on: HGGX39 (paediatric high-grade glioma line)
How it was run: as §1

HGGX6 = tested on: HGGX6 (H3.3 G34R paediatric high-grade glioma line)
How it was run: as §1

HNSC = tested on: HNSC
How it was run: as §1

SUDIPGIV = tested on: SUDIPGIV (diffuse intrinsic pontine glioma line)
How it was run: as §1

SUDIPGVI = tested on: SUDIPGVI (diffuse intrinsic pontine glioma line)
How it was run: as §1

SUDIPGXIII = tested on: SUDIPGXIII (diffuse intrinsic pontine glioma line)
How it was run: as §1

Compound | growth inhibition (DIPGX29) | growth inhibition (DIPGX37) | growth inhibition (DIPGX7) | growth inhibition (DIPGX9) | growth inhibition (HGGX39) | growth inhibition (HGGX6) | growth inhibition (HNSC) | growth inhibition (SUDIPGIV) | growth inhibition (SUDIPGVI) | growth inhibition (SUDIPGXIII)
CN(C)C1C(=O)C(C(N)=O)=C(O)C2(O)C(=O)C3=C(O)c4c(O)cccc4C(C)(O)C3CC12 (stereo not given) | -1.53% | -2.75% | 0.404% | -0.553% | 1.88% | -0.661% | -1.6% | 2.83% | -2.69% | -1.63%
Cc1cccc(C)c1NC1=NCCCS1 | -3.36% | -1.28% | -0.135% | -0.817% | -0.494% | 0.819% | -4.34% | 2.42% | -4.55% | 0.0734%
Cc1cc(O)ccc1Cl | -0.668% | 0.714% | 0.716% | -0.222% | 0.78% | 0.216% | -2.46% | -0.746% | 0.283% | 0.848%
O=C(O[C@H]1C[N+]2(CCCOc3ccccc3)CCC1CC2)C(O)(c1cccs1)c1cccs1 | -1.76% | -1.33% | -0.665% | -1.04% | -0.0721% | -0.623% | 3.39% | -1.77% | -5.53% | 0.0508%
CC(C)NCC(O)c1ccccc1Cl (stereo not given) | 0.364% | -1.04% | -0.863% | -0.306% | 2.3% | 1.8% | -2.5% | 0.901% | 0.486% | -0.265%
CN1C(=O)CCS(=O)(=O)C1c1ccc(Cl)cc1 (stereo not given) | 0.502% | 0.814% | 0.531% | 1.13% | 2.2% | 1.29% | 2.59% | 0.226% | -0.17% | -0.0547%
CCC1=C[C@H]2CN3CCc4c([nH]c5ccccc45)[C@](C(=O)OC)(C2)[C@H]13 | -4.07% | -1.56% | -1.78% | -1.01% | -1.76% | -3.94% | -4.27% | 2.26% | -1.41% | -2.44%
C[N+]1(C)[C@@H]2C[C@@H](OC(=O)[C@H](CO)c3ccccc3)C[C@H]1[C@@H]1O[C@@H]12 | -0.834% | 1.29% | 0.707% | 0.849% | 2.27% | 2.07% | -1.37% | -0.286% | 0.639% | 0.798%
COC(=O)C1=CCCN(C)C1 | 2.02% | 4.11% | 0.892% | 1.35% | 1.54% | 1.61% | 1.06% | 0.353% | 3.57% | 1.1%
CCN(C)C(=O)Oc1cccc([C@H](C)N(C)C)c1 | -0.955% | -0.495% | 1.09% | 0.618% | 1.41% | 0.109% | 4.36% | -1.75% | -2.42% | -0.000881%
CCOC(=O)c1cncn1[C@H](C)c1ccccc1 | 1.12% | 2.21% | 2.54% | 2.62% | 1.86% | 2.36% | 3.19% | -0.15% | 2.48% | 0.0732%
O=P1(NCCCl)OCCCN1CCCl (stereo not given) | -2.21% | -0.766% | 5.61% | 0.389% | 3.87% | -0.383% | -5.21% | -2.15% | -7.65% | -1.43%
C[N+](C)(C)CCCCCCCCCC[N+](C)(C)C | 0.486% | -0.577% | 1.7% | 1.41% | 3.26% | 2.4% | 1.52% | 0.278% | 4.87% | -1.36%
COc1ccc(C(CN(C)C)C2(O)CCCCC2)cc1 (stereo not given) | 1.29% | 1.34% | 1.7% | 0.288% | 0.682% | -0.233% | 1.61% | 0.0945% | -1.13% | -0.0836%
CNCC(=O)c1ccc(O)c(O)c1 | -1.95% | 2.52% | -0.724% | -0.688% | 0.248% | -0.714% | -1.87% | 0.154% | -1.65% | 3.12%
N[C@@H]1C[C@H]1c1ccccc1.N[C@H]1C[C@@H]1c1ccccc1 | 1.4% | 3.63% | 2.09% | -0.549% | 5.28% | 2.4% | 3.66% | 1.14% | 3.88% | 0.0986%
CN(C)C(=O)Oc1cccc([N+](C)(C)C)c1 | -3.32% | 0.574% | -0.239% | -1.38% | -0.512% | -1.84% | -0.376% | -1.46% | -1.83% | 1.72%
NCC1(CC(=O)O)CCCCC1 | 2.13% and 0.326% | 4.84% and 0.615% | 3.15% and 1.16% | -0.041% and -0.903% | 2.36% and -1.3% | 2.04% and -2.75% | 2.28% and -0.457% | 1.22% and -1.85% | 2.85% and -1.96% | -1.15% and -0.111%
C[C@]12CC[C@H](O)CC1=CC[C@@H]1[C@@H]2CC[C@]2(C)C(=O)CC[C@@H]12 | 2.61% | 1.45% | 2.22% | 1.17% | 3.44% | 4% | 3.63% | 2.37% | 3.47% | 1.67%
